Experimental data as given in PubChem BioAssay.
For part of these data: Results with a measured potency or affinity are listed apart. Active and inactive are the calls of the source.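 Rule for the calls, unless noted: active = calcium signal ratio cut to more than 3 SD under the fully stimulated control mean yet still positive, in both repeats and the primary screen; inactive = the rest.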

How the values were obtained:
[1] = test system: TRPC4 beta (transient receptor potential cation channel C4), mouse; test: TRPC4 cation channel opening, retest – cell-based, Fluo4 calcium, HEK293 TRPC4beta/mu-opioid, duplicates, 10 µM, confirmation (AID 2426;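 active = fluorescence ratio normalized to control raised more than 50% in primary screen plus both repeat runs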); details: Fluo4 calcium fluorescence, at 10 µM; stronger effect = higher value
[2] = test system: transient receptor potential cation channel C4 beta (TRPC4), mouse; test: TRPC4 cation channel opening, second retest – cell-based, second round, Fluo4, HEK293 TRPC4beta/mu-opioid, 1 µM, confirmation (AID 2461;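 active = primary screen active and over 50% activation in each of two duplicate runs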); details: Fluo4 calcium fluorescence, at 1 µM; stronger effect = higher value
[3] = test system: TRPC4 (transient receptor potential cation channel C4 beta), mouse; test: potentiation of DAMGO EC20 TRPC4 response – cell-based, second round, Fluo-4, HEK293 TRPC4beta/mu-opioid, 1 µM, confirmation (AID 2554;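 active = primary screen hit whose fluorescence ratio, in both repeats, exceeds the weak agonist control mean by 3 SD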); details: DAMGO EC20, Fluo-4 calcium flux, at 1 µM; stronger effect = higher value
[4] = test system: TRPC4 beta (transient receptor potential cation channel C4), mouse; test: potentiation of DAMGO EC20 TRPC4 response – cell-based, Fluo-4, HEK293 TRPC4beta/mu-opioid, confirmation (AID 2555;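 active = primary screen hit whose calcium fluorescence ratio, in both repeats, exceeds the weak agonist control mean by 3 SD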); details: DAMGO EC20, Fluo-4 calcium flux, at 10 µM; stronger effect = higher value
[5] = biological target: Short transient receptor potential channel 4 (Mus musculus) (UniProt Q9QUQ5); test: blockers of DAMGO-evoked TRPC4 calcium flux – cell-based, Fluo4, HEK293 TRPC4beta/mu-opioid, confirmation (AID 2636;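 active = calcium signal cut by more than 3 SD below the full-agonist control yet still positive, in both repeats and the earlier primary screen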); details: at 10 µM; stronger effect = higher value
Sequence of Short transient receptor potential channel 4 (Mus musculus) (Q9QUQ5 whole entry, looked up): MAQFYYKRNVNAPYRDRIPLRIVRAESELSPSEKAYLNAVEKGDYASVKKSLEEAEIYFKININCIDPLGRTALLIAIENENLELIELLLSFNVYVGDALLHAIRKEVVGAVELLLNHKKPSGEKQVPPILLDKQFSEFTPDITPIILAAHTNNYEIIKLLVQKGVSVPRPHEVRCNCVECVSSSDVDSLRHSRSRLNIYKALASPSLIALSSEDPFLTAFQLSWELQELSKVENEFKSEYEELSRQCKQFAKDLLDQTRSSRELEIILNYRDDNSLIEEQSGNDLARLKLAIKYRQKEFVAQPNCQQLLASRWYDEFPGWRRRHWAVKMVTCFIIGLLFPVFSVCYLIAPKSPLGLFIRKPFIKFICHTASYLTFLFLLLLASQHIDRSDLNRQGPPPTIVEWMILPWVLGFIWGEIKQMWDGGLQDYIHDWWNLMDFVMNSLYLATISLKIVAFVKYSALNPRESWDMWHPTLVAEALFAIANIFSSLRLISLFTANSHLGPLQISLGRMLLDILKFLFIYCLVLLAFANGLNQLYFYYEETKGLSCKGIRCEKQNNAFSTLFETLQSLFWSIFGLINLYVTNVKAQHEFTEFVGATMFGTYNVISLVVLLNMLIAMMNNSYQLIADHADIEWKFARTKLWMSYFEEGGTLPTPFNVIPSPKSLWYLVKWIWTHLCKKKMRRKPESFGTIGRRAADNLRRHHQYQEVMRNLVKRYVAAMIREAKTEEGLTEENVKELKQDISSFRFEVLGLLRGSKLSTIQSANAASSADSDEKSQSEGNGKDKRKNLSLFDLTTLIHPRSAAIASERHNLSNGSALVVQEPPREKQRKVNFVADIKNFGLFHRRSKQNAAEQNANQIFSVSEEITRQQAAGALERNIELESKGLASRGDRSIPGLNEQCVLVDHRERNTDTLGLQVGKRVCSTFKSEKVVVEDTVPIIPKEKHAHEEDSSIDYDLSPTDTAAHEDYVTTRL

[6] = biological target: Short transient receptor potential channel 4 (Mus musculus) (UniProt Q9QUQ5); test: blockers of DAMGO-evoked TRPC4 calcium flux – cell-based, second round, Fluo4, HEK293 TRPC4beta/mu-opioid, 1 µM, confirmation (AID 2637); details: at 1 µM; stronger effect = higher value
[7] = biological target: Short transient receptor potential channel 4 (Mus musculus) (UniProt Q9QUQ5); test: calcium entry via TRPC4 opening agents – cell-based, HEK293 TRPC4/mu-opioid, Fluo-4 calcium, dose response (AID 434937;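 active = primary screen activator hit with a dose response curve and TRPC4 channel activation at any tested dose; inactive = no activation, no dose response, or not a primary hit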)
[8] = biological target: Short transient receptor potential channel 4 (Mus musculus) (UniProt Q9QUQ5); test: potentiation of DAMGO-evoked TRPC4 calcium signal – cell-based, HEK293 TRPC4/mu-opioid, Fluo-4 calcium, EC20 DAMGO, dose response (AID 434941;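 active = earlier screen potentiator hit that boosts the TRPC4 ion channel at some dose, with a dose response; inactive = no potentiation, no dose response, or not a prior hit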;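 note: calcium entry triggered by an EC20 dose of DAMGO at the co-expressed mu-opioid receptor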)
[9] = biological target: Short transient receptor potential channel 4 (Mus musculus) (UniProt Q9QUQ5); test: block of DAMGO-driven TRPC4 calcium entry – cell-based, HEK293 TRPC4/mu-opioid, Fluo-4 calcium, dose response (AID 434942;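 active = primary screen inhibitor hit that blocks the TRPC4 channel at some tested dose, yielding a dose curve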)
[10] = biological target: Short transient receptor potential channel 6 (Mus musculus) (UniProt Q61143); test: TRPC6 blockade by TRPC4 inhibitor hits – cell-based, HEK293, membrane potential dye, duplicate, selectivity assay for TRPC4 inhibitor project, confirmation (AID 434948;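 active = active in primary screen and both duplicates, each dropping signal beyond three positive-control SD with fluorescence still positive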); details: HEK293 TRPC6, membrane potential dye fluorescence, at 10 µM, stimulated with maximal-effect acetylcholine; stronger effect = higher value
Sequence of Short transient receptor potential channel 6 (Mus musculus) (Q61143 whole entry, looked up): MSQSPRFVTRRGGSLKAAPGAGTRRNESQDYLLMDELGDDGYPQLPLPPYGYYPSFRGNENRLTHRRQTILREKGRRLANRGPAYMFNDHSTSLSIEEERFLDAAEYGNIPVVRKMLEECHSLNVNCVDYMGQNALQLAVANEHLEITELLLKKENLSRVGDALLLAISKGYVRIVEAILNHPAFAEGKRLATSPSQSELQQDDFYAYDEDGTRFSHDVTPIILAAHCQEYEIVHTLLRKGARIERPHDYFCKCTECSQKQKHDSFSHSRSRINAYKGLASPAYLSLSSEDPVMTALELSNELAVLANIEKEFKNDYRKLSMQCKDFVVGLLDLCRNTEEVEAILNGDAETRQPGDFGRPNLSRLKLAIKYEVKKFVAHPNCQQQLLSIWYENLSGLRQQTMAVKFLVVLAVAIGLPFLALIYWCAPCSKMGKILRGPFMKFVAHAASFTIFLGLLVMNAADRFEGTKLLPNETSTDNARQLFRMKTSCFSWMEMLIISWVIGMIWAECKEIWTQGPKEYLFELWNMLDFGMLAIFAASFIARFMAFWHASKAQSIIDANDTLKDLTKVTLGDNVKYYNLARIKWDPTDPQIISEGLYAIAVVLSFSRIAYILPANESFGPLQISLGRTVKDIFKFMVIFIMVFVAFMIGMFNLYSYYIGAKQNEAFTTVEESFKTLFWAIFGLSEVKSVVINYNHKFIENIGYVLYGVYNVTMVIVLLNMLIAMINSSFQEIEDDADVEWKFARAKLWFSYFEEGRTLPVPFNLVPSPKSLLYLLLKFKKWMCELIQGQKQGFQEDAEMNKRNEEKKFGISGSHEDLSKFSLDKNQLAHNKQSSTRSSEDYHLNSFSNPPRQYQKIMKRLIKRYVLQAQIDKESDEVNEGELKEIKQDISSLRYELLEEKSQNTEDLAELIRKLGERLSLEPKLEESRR

[11] = biological target: Short transient receptor potential channel 6 (Mus musculus) (UniProt Q61143); test: TRPC6 opening by TRPC4 activator hits – cell-based, HEK293, membrane potential dye, duplicate, selectivity assay for TRPC4 activator project, confirmation (AID 434950;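 active = membrane potential signal rise above negative control mean plus 3 SD in both duplicates, also active in the earlier TRPC4 screen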;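 for activation: 0% = buffer only wells and 100% = acetylcholine maximal-effect wells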); details: HEK293 TRPC6, membrane potential fluorescence, at 10 µM; activation: stronger effect = higher value; outcome: activation
[12] = biological target: Short transient receptor potential channel 6 (Mus musculus) (UniProt Q61143); test: positive modulators of mouse TRPC6 channel – HEK293 cells, membrane potential dye, duplicate, selectivity assay for TRPC4 potentiator project, confirmation (AID 434952;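 active = compound raising the membrane signal above positive-control mean plus 3 SD in both repeats, and a primary screen hit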); details: HEK293 TRPC6, membrane potential dye fluorescence, at 10 µM, maximal acetylcholine added after compound; stronger effect = higher value
[13] = biological target: Short transient receptor potential channel 4 (Mus musculus) (UniProt Q9QUQ5); test: calcium flux activators in TRPC4/5HT1a cells, counter-screen for TRPC4 activator project, cell-based, second counter screen, HEK293 TRPC4/5HT1a, Fluo-4 (AID 434977;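 active = calcium signal rise above buffer-control mean plus 5 SD in both duplicates, and also a hit in the primary screen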); details: Fluo-4 calcium flux, at 10 µM; stronger effect = higher value
[14] = serotonin-gated TRPC4 signal block – cell-based, second counter screen, HEK293 TRPC4/5HT1a, Fluo-4, counter-screen for TRPC4 inhibitor project, confirmation (AID 434978;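 active = primary screen active whose calcium signal fell more than 3 SD beyond the full-serotonin control mean in both duplicate plates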;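 note: serotonin given first at submaximal then at maximal dose after compound preincubation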); details: Fluo-4 calcium flux, at 10 µM, serotonin added to trigger calcium flux; stronger effect = higher value
[15] = test system: TRPC4 (mouse), co-expressed with 5HT1a in HEK293; test: enhancement of serotonin-evoked TRPC4 response – cell-based, second counter screen, HEK293 TRPC4/5HT1a, Fluo-4, counter-screen for TRPC4 potentiator project, confirmation (AID 434979;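 active = signal rise over 3 SD above mean of control wells given weak agonist, in both repeats and first screen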); details: Fluo-4 calcium flux, at 10 µM, serotonin added at its EC20 dose; stronger effect = higher value
[16] = nonspecific calcium rise without TRPC4 – cell-based, HEK293 mu-opioid receptor line, counter-screen for TRPC4 activator project, confirmation (AID 449723;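 active = hit in primary screen, with calcium signal over 5 SD above buffer well mean in both duplicates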;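 note: counter screen cells carry the mu-opioid receptor alone and lack TRPC4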); details: HEK293 mu-opioid cells, Fluo-4 calcium fluorescence, at 10 µM; stronger effect = higher value
[17] = nonspecific potentiation of DAMGO calcium response – cell-based, HEK293 mu-opioid receptor line, counter-screen for TRPC4 allosteric potentiator project, confirmation (AID 449724;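 active = calcium signal rise more than 3 SD above the low-dose agonist control mean, in both duplicate plates and the primary screen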); details: HEK293 mu-opioid receptor cells, Fluo-4 calcium flux, at 10 µM, compound added before EC20 DAMGO stimulus; stronger effect = higher value

CN(C)c1ccc(NC(=O)C2C3C=CC(C3)C2C(=O)O)cc1 (stereo not given)
inactive: outcome [1] | outcome [2] | outcome [3] | outcome [4] | outcome [5] | outcome [6] | outcome [7] | outcome [8] | outcome [9] | outcome [10] | outcome [11] | outcome [12] | outcome [13] | outcome [14] | outcome [15] | outcome [16] | outcome [17]

O=[N+]([O-])c1ccc(C[n+]2cccc(O)c2)cc1
active: activation [11] 28.5%
inactive: outcome [1] | outcome [2] | outcome [3] | outcome [4] | outcome [5] | outcome [6] | outcome [7] | outcome [8] | outcome [9] | outcome [10] | outcome [12] | outcome [13] | outcome [14] | outcome [15] | outcome [16] | outcome [17]

O=[N+]([O-])c1ccc(N2CCN(CCOc3nonc3-c3ccccc3)CC2)c(Cl)c1
inactive: outcome [1] | outcome [2] | outcome [5] | outcome [6] | outcome [7] | outcome [8] | outcome [9] | outcome [10] | outcome [11] | outcome [12] | outcome [13] | outcome [14] | outcome [16] | outcome [17]
active: potentiation [3] 10% | potentiation [4] 34% | potentiation [15] 20.3%

CC1=NN(C(=O)COc2ccc(C)c(C)c2)C(O)(c2ccc(Cl)cc2)C1 (stereo not given)
inactive: outcome [1] | outcome [2] | outcome [3] | outcome [4] | outcome [5] | outcome [6] | outcome [7] | outcome [8] | outcome [9] | outcome [10] | outcome [11] | outcome [12] | outcome [13] | outcome [14] | outcome [15] | outcome [16] | outcome [17]

CCn1c(C)nc2cc(C(=O)N/N=C/c3cccc(O)c3O)ccc21
inactive: outcome [1] | outcome [2] | outcome [5] | outcome [6] | outcome [7] | outcome [8] | outcome [9] | outcome [10] | outcome [11] | outcome [12] | outcome [13] | outcome [14] | outcome [16] | outcome [17]
active: potentiation [3] 79% | potentiation [4] 50% | potentiation [15] 23%

Cc1ccc(NS(=O)(=O)c2ccc(NS(=O)(=O)c3cccs3)cc2)cc1
active: potentiation [15] 15%
inactive: outcome [1] | outcome [2] | outcome [3] | outcome [4] | outcome [5] | outcome [6] | outcome [7] | outcome [8] | outcome [9] | outcome [10] | outcome [11] | outcome [12] | outcome [13] | outcome [14] | outcome [16] | outcome [17]

CCCCN(C)C(=O)Cn1ncc2c3ccccc3n(CCC)c2c1=O
inactive: outcome [1] | outcome [2] | outcome [3] | outcome [5] | outcome [6] | outcome [7] | outcome [8] | outcome [9] | outcome [10] | outcome [11] | outcome [12] | outcome [13] | outcome [14] | outcome [16] | outcome [17]
active: potentiation [4] 37% | potentiation [15] 42.7%

CN1CCN(Cc2nc3ccccc3n2C)CC1CCO (stereo not given)
inactive: outcome [1] | outcome [2] | outcome [3] | outcome [4] | outcome [5] | outcome [6] | outcome [7] | outcome [8] | outcome [9] | outcome [10] | outcome [11] | outcome [12] | outcome [13] | outcome [14] | outcome [16] | outcome [17]
active: potentiation [15] 9.01%

CC1(C#CC[N+]2(C)CCCCC2)CCC2C(O1)c1ccccc1OC2(C)C (stereo not given)
inactive: outcome [1] | outcome [2] | outcome [5] | outcome [6] | outcome [7] | outcome [8] | outcome [9] | outcome [10] | outcome [11] | outcome [12] | outcome [13] | outcome [14] | outcome [15] | outcome [16] | outcome [17]
active: potentiation [3] 8% | potentiation [4] 21%

O=C(Cc1ccccc1)Nc1cccc(NC(=O)c2cccs2)c1
inactive: outcome [1] | outcome [2] | outcome [3] | outcome [4] | outcome [5] | outcome [6] | outcome [7] | outcome [8] | outcome [9] | outcome [10] | outcome [11] | outcome [12] | outcome [13] | outcome [14] | outcome [15] | outcome [16] | outcome [17]

CCN1C2=NCCCN2c2cc(C)c(C)cc21
inactive: outcome [1] | outcome [2] | outcome [3] | outcome [4] | outcome [5] | outcome [6] | outcome [7] | outcome [8] | outcome [9] | outcome [10] | outcome [11] | outcome [12] | outcome [13] | outcome [14] | outcome [15] | outcome [16] | outcome [17]

CC(C)C(=O)N1CCN(c2nc(-c3ccccc3)c3c(c2C#N)CCCC3)CC1
inactive: outcome [1] | outcome [2] | outcome [3] | outcome [5] | outcome [6] | outcome [7] | outcome [8] | outcome [9] | outcome [10] | outcome [11] | outcome [12] | outcome [13] | outcome [14] | outcome [16] | outcome [17]
active: potentiation [4] 26% | potentiation [15] 29.4%

Cc1noc(C)c1COC(=O)[C@@H](NC(=O)c1ccccc1Cl)C(C)C
inactive: outcome [1] | outcome [2] | outcome [3] | outcome [4] | outcome [5] | outcome [6] | outcome [7] | outcome [8] | outcome [9] | outcome [10] | outcome [11] | outcome [12] | outcome [13] | outcome [14] | outcome [15] | outcome [16] | outcome [17]

N=C(N)SCc1cn2ccccc2n1
inactive: outcome [1] | outcome [2] | outcome [3] | outcome [4] | outcome [5] | outcome [6] | outcome [7] | outcome [8] | outcome [9] | outcome [10] | outcome [11] | outcome [12] | outcome [13] | outcome [14] | outcome [16] | outcome [17]
active: potentiation [15] 8.53%

N=c1c2c(n(Cc3ccc(Br)cc3)c3c1CCC3)CCCC2
inactive: outcome [1] | outcome [2] | outcome [3] | outcome [4] | outcome [5] | outcome [6] | outcome [7] | outcome [8] | outcome [9] | outcome [10] | outcome [11] | outcome [12] | outcome [13] | outcome [14] | outcome [15] | outcome [16] | outcome [17]
